The test system of test [1] is Vero E6 infected with SARS-CoV-2. Nature of the test: morphology score (similarity to uninfected cells); higher = more like uninfected cells. The note with it: 24 h.
Test [2] has the same test system. Nature of the test: SARS-CoV-2 infection rate relative to infected DMSO; higher = more infection, active = 60 or less. The conditions noted are these: 24 h.

Structures are written as SMILES.

In test [1], `CC(C)(C)NCC(O)c1cc(Br)no1` (stereo not given) [broxaterol] (10 µM) came in with a morphology score of -0.00593. For the same molecule, in test [2], the SARS-CoV-2 infection rate was 112% (inactive).
As for `CCCCCCCCCC(=O)OCCN1CCN(CCCN2c3ccccc3Sc3ccc(C(F)(F)F)cc32)CC1` [fluphenazine-decanoate] (10 µM), the morphology score in test [1] was -0.147. Also, the SARS-CoV-2 infection rate in test [2] is 112% (inactive).
The like results for `CC(=O)S[C@@H]1CC2=CC(=O)CC[C@]2(C)[C@H]2CC[C@@]3(C)[C@@H](CC[C@@]34CCC(=O)O4)[C@H]12` [spironolactone] (10 µM) were, in that order, 0.291 and 98.5% (inactive).
Take `CCOc1ccc(NC(C)=O)cc1` [phenacetin] (10 µM): the morphology score in test [1] was -0.129. In addition, the SARS-CoV-2 infection rate in test [2] was 116% (inactive).
As for `CCOC(=O)[C@@](C)(N)Cc1ccc(O)c(O)c1` [methyldopate] (10 µM), the morphology score in test [1] amounted to 0.0423. For the same molecule, in test [2], the SARS-CoV-2 infection rate is 108% (inactive).
As for `FC(F)(F)C(F)(F)C(F)(F)C(F)(F)C(F)(F)C(F)(F)C(F)(F)C(F)(F)Br` [perflubron] (10 µM), the morphology score in test [1] was 0.0887. For the same molecule, the SARS-CoV-2 infection rate in test [2] is 102% (inactive).
With `COc1cc(/C=C/C(=O)O)ccc1O` [ferulic-acid] (10 µM), in test [1], the morphology score is -0.0443. In addition, in test [2], the SARS-CoV-2 infection rate was 110% (inactive).
In test [1], `O=C(Nc1ccccc1)N1CCN(c2nc(-c3ccccc3)ns2)CC1` (10 µM) returned a morphology score of -0.272. Further, the SARS-CoV-2 infection rate in test [2] is 112% (inactive).
In test [1], `C=CCSCC1Nc2cc(Cl)c(S(N)(=O)=O)cc2S(=O)(=O)N1` (stereo not given) [althiazide] (10 µM) came in with a morphology score of -0.00232. The SARS-CoV-2 infection rate in test [2] is 98% (inactive).
For the molecule `O=C(/C=C/c1c(C(=O)O)[nH]c2cc(Cl)cc(Cl)c12)Nc1ccccc1` [gavestinel] (10 µM), in test [1], the morphology score turned out to be 0.121. For the same molecule, the SARS-CoV-2 infection rate in test [2] was 108% (inactive).
Consider `C/C(=C(\CCOP(=O)(O)O)SC(=O)c1ccccc1)N(C=O)Cc1cnc(C)nc1N` [benfotiamine] (10 µM), for which the morphology score in test [1] was -0.0264. Besides, the SARS-CoV-2 infection rate in test [2] is 112% (inactive).
The like results for `Nc1ncn([C@@H]2O[C@H](CO)[C@@H](O)[C@H]2O)c(=O)n1` [azacitidine] (0.833333 µM) were, in that order, -0.0243 and 100% (inactive).
`C[C@@H]1O[C@@H]1P(=O)(O)O` (10 µM): in test [1], the morphology score stood at 0.00316. For the same molecule, the SARS-CoV-2 infection rate in test [2] was 104% (inactive).
Take `CN(C)C(=O)N[C@H]1CC[C@H](CCN2CCN(c3cccc(Cl)c3Cl)CC2)CC1` [cariprazine] (10 µM): the morphology score in test [1] is -0.0979. In test [2], the SARS-CoV-2 infection rate was 113% (inactive).
Turning to `CCCCOc1ccc(CC(=O)NO)cc1` [bufexamac] (10 µM), the morphology score in test [1] turned out to be 0.234. Also, the SARS-CoV-2 infection rate in test [2] was 94% (inactive).
Molecule `COc1ccc(NS(=O)(=O)c2ccc(N)cc2)nn1` [sulfamethoxypyridazine] (10 µM) registered a morphology score in test [1] of 0.0793. Also, the SARS-CoV-2 infection rate in test [2] was 110% (inactive).
As to `C=CCN(C)CCCCCCOc1ccc(C(=O)c2ccc(Br)cc2)c(F)c1` (10 µM), in test [1], the morphology score is 0.728. Besides, in test [2], the SARS-CoV-2 infection rate was 33.5% (active).
Regarding `NCc1cc(O)no1` [muscimol] (10 µM), the morphology score in test [1] is -0.00274. Further, the SARS-CoV-2 infection rate in test [2] was 111% (inactive).
The like results for `Cc1cc(O)c2c(c1)C(=O)c1cccc(O)c1C2=O` [chrysophanic-acid] (10 µM) were, in that order, -0.0993 and 110% (inactive).
For the molecule `N#Cc1cnc2c(Cl)cc(NCc3cn(CCN4CCCCCC4)nn3)cc2c1Nc1ccc(F)c(Cl)c1` [cot-inhibitor-1] (10 µM), the morphology score in test [1] came to 0.16. In test [2], the SARS-CoV-2 infection rate is 104% (inactive).
Molecule `O=C(NO)c1ccc2[nH]c(=O)c(CCCc3ccccc3)nc2c1` (10 µM) returned a morphology score in test [1] of -0.0251. Further, the SARS-CoV-2 infection rate in test [2] is 100% (inactive).
Consider `C=C[C@@](C)(/C=C/c1ccc(O)cc1)CCC=C(C)C` [bakuchiol] (10 µM), for which the morphology score in test [1] was -0.328. Besides, the SARS-CoV-2 infection rate in test [2] is 114% (inactive).
On to `CCCCC#Cc1nc(NC)c2ncn([C@@H]3O[C@H](CO)[C@@H](O)[C@H]3O)c2n1` (10 µM), for which the morphology score in test [1] stood at 0.143. Further, the SARS-CoV-2 infection rate in test [2] is 96% (inactive).
In test [1], `CCC(CC)CC1(C(=O)Nc2ccccc2SC(=O)C(C)C)CCCCC1` [dalcetrapib] (10 µM) displayed a morphology score of 0.152. For the same molecule, in test [2], the SARS-CoV-2 infection rate is 111% (inactive).
In turn, `O=C(CC(c1ccccc1)c1ccccc1)N1CCN(C(c2ccccc2)c2ccccc2)CC1` (10 µM) registered a morphology score in test [1] of 0.0825. The SARS-CoV-2 infection rate in test [2] was 102% (inactive).
`C[C@H](N/C(=N/C#N)Nc1cccc2ncccc12)c1ccccc1` (10 µM): the morphology score in test [1] is 0.0952. In addition, in test [2], the SARS-CoV-2 infection rate was 98.5% (inactive).
As to `O=C(Nc1ccccc1Br)N[C@@H]1CCN(c2ccc(C(F)(F)F)cn2)C1` (10 µM), the morphology score in test [1] came to 0.0714. The SARS-CoV-2 infection rate in test [2] was 94.5% (inactive).
Consider `Oc1ccc(-c2nc3cc(O)cc(Br)c3o2)cc1` (10 µM), for which, in test [1], the morphology score came out at 0.128. Besides, in test [2], the SARS-CoV-2 infection rate is 94.5% (inactive).
Molecule `C=CC(=O)Nc1cc(Nc2nccc(-c3c[nH]c4ccccc34)n2)c(OC)cc1N(C)CCN(C)C` (0.833333 µM) registered a morphology score in test [1] of -0.245. In test [2], the SARS-CoV-2 infection rate is 112% (inactive).
As to `CC1(C)S[C@@H]2[C@H](NC(=O)[C@H](N)c3ccc(O)cc3)C(=O)N2[C@H]1C(=O)O` [amoxicillin] (10 µM), the morphology score in test [1] was -0.146. Moreover, the SARS-CoV-2 infection rate in test [2] was 102% (inactive).

The values are drawn from the supplement of paper PMC13380429.
